According to ChEMBL document CHEMBL1961873, “Compounds: GSK PKIS; Assays: Nanosyn kinase panel” (2012):
Several values for one entry are separate records, joined by “and”; a condition that tells them apart may be missing. Equal entries are not always repeated.

Assays:
[1] = biological target: T1, Tyrosine-protein kinase ITK/TSK (Homo sapiens) (UniProt Q08881); settings: at 1 µM;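 note: values are mean percent inhibition of ITK from the GSK PKIS screen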
T1 sequence (whole entry): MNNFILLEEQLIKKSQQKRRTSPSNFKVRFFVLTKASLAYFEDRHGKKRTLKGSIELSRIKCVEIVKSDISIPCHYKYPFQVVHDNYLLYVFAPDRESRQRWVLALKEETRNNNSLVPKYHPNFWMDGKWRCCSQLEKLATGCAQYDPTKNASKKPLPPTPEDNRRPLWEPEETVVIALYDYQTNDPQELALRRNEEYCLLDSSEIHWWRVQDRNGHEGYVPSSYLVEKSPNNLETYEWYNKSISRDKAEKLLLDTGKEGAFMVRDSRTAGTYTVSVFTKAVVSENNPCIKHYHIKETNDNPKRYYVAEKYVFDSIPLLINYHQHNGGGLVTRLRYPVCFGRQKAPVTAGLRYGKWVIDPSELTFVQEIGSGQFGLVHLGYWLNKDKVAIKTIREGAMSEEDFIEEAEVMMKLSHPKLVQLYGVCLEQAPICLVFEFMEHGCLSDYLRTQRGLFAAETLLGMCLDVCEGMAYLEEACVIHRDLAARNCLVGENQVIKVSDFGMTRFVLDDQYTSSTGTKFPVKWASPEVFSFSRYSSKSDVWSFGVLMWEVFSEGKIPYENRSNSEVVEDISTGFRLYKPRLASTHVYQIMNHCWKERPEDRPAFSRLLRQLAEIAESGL

[2] = biological target: Tyrosine-protein kinase JAK1 (Homo sapiens) (UniProt P23458); settings: at 0.1 µM
[3] = biological target: Tyrosine-protein kinase JAK1 (Homo sapiens) (UniProt P23458); settings: at 1 µM
[4] = biological target: Tyrosine-protein kinase JAK2 (Homo sapiens) (UniProt O60674); settings: at 0.1 µM
[5] = biological target: Tyrosine-protein kinase JAK2 (Homo sapiens) (UniProt O60674); settings: at 1 µM
[6] = biological target: T2, Tyrosine-protein kinase JAK3 (Homo sapiens) (UniProt P52333); settings: at 0.1 µM
T2 sequence (whole entry): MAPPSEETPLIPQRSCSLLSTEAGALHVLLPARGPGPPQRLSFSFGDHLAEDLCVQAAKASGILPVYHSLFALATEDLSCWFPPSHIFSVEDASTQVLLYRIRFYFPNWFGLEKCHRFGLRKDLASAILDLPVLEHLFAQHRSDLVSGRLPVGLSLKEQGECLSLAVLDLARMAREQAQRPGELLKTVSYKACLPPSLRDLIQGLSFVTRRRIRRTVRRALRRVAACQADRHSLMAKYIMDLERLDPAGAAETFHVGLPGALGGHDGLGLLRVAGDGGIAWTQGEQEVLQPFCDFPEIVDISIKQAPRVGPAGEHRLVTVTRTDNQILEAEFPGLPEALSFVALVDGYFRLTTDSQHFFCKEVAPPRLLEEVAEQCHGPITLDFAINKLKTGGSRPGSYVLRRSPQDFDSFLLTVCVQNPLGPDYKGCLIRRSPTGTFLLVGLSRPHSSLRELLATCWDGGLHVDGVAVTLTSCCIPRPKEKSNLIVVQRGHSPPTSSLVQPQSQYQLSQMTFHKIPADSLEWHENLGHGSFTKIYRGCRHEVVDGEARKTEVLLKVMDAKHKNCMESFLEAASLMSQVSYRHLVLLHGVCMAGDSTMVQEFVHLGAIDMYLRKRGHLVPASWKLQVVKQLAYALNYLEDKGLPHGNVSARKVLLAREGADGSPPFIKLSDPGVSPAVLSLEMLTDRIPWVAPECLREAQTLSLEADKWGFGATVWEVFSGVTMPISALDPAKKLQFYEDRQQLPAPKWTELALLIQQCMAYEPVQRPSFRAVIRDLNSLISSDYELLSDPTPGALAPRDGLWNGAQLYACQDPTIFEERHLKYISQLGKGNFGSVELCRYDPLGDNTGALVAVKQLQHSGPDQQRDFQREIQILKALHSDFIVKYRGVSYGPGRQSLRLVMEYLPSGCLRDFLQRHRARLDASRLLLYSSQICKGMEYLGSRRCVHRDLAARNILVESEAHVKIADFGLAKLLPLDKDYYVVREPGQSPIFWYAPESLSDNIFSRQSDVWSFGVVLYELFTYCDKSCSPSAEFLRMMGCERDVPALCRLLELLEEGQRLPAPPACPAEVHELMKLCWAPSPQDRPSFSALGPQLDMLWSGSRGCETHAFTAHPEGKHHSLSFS

[7] = biological target: T2, Tyrosine-protein kinase JAK3 (Homo sapiens); settings: at 1 µM
[8] = biological target: Vascular endothelial growth factor receptor 2 (Homo sapiens) (UniProt P35968); settings: at 0.1 µM
[9] = biological target: Vascular endothelial growth factor receptor 2 (Homo sapiens) (UniProt P35968); settings: at 1 µM
[10] = biological target: Mast/stem cell growth factor receptor Kit (Homo sapiens) (UniProt P10721); settings: at 0.1 µM;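 note: values are mean inhibition of KIT, from the GSK PKIS dataset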
Sequence of Mast/stem cell growth factor receptor Kit (Homo sapiens) (P10721 whole entry): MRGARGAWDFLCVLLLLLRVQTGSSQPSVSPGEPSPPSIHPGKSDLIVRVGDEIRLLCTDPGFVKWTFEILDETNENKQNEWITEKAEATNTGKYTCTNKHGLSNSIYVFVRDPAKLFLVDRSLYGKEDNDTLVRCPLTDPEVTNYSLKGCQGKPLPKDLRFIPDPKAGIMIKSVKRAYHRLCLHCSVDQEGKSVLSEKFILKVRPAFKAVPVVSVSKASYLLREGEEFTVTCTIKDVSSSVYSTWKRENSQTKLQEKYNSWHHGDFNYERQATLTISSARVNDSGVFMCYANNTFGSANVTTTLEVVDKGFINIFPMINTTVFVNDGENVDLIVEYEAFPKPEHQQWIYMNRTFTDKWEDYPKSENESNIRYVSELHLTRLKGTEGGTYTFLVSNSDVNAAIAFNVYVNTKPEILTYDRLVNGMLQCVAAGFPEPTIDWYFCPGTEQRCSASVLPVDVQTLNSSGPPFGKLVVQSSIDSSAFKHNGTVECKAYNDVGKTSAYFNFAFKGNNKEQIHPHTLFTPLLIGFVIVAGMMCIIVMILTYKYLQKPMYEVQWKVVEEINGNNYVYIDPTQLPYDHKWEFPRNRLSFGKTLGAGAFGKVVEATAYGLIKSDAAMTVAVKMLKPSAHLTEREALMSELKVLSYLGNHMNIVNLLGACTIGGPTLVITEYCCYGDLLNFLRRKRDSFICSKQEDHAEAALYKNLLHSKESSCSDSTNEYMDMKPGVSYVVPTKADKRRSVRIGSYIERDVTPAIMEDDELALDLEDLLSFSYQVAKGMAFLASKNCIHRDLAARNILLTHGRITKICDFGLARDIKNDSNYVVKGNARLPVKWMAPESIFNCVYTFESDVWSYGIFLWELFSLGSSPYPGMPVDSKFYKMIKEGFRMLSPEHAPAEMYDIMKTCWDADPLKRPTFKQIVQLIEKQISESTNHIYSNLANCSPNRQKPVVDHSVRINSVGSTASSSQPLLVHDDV

Sequence of Tyrosine-protein kinase JAK1 (Homo sapiens) (P23458 whole entry): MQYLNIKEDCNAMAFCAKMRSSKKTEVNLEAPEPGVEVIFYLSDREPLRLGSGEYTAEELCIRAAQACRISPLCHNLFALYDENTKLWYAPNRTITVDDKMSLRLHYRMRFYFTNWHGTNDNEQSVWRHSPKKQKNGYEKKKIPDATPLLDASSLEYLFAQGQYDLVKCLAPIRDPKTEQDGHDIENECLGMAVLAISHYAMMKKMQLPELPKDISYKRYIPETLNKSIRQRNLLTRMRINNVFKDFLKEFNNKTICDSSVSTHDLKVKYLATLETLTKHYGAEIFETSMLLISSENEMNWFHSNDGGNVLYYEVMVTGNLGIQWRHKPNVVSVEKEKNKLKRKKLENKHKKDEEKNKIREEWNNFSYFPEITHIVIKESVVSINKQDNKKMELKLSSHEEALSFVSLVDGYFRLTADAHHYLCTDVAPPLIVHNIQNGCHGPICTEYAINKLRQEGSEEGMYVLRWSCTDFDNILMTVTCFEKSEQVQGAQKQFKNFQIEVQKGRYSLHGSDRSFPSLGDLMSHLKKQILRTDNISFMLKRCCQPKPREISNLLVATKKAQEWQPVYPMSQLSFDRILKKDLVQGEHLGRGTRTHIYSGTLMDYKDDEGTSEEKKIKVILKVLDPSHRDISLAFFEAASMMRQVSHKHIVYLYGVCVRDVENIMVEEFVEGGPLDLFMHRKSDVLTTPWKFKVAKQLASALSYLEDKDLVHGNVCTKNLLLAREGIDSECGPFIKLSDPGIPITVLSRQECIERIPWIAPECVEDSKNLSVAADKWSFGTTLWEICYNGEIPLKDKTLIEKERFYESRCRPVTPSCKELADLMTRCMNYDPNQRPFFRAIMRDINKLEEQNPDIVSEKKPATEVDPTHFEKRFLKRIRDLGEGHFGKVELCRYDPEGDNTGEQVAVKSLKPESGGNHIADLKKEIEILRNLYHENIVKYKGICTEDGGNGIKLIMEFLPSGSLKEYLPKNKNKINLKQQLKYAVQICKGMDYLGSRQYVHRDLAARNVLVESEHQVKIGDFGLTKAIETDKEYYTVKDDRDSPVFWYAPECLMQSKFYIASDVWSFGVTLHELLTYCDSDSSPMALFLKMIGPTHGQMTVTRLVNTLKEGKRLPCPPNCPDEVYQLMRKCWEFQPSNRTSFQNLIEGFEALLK
Sequence of Tyrosine-protein kinase JAK2 (Homo sapiens) (O60674 whole entry): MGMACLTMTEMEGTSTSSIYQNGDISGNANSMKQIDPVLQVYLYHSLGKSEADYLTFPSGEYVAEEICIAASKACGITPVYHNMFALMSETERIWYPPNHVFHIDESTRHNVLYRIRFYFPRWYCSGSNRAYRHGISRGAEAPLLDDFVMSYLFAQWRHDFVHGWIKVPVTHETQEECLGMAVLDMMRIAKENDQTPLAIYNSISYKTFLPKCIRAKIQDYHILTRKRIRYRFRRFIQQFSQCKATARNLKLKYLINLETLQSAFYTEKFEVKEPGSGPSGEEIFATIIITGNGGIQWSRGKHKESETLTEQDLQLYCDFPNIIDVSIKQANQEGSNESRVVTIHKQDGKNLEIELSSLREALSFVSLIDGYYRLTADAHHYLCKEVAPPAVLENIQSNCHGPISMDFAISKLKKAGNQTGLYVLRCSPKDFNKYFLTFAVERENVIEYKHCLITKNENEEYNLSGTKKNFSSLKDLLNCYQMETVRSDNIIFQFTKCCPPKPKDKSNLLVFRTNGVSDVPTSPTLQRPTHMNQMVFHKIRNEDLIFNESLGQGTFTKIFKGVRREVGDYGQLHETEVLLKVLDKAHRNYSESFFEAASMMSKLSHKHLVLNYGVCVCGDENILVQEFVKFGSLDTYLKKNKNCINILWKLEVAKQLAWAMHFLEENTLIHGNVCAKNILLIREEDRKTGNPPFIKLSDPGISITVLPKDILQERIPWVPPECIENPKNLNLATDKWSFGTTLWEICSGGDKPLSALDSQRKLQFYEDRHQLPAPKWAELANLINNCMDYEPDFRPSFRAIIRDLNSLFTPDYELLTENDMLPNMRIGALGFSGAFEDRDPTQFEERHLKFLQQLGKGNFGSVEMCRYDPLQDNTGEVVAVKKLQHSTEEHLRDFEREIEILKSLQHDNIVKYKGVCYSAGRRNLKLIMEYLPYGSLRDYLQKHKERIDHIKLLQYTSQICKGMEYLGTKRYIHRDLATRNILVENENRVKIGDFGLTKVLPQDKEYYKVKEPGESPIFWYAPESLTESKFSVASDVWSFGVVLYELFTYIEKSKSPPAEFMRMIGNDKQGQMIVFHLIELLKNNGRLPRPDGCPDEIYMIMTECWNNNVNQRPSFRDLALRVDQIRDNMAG
Sequence of Vascular endothelial growth factor receptor 2 (Homo sapiens) (P35968 whole entry): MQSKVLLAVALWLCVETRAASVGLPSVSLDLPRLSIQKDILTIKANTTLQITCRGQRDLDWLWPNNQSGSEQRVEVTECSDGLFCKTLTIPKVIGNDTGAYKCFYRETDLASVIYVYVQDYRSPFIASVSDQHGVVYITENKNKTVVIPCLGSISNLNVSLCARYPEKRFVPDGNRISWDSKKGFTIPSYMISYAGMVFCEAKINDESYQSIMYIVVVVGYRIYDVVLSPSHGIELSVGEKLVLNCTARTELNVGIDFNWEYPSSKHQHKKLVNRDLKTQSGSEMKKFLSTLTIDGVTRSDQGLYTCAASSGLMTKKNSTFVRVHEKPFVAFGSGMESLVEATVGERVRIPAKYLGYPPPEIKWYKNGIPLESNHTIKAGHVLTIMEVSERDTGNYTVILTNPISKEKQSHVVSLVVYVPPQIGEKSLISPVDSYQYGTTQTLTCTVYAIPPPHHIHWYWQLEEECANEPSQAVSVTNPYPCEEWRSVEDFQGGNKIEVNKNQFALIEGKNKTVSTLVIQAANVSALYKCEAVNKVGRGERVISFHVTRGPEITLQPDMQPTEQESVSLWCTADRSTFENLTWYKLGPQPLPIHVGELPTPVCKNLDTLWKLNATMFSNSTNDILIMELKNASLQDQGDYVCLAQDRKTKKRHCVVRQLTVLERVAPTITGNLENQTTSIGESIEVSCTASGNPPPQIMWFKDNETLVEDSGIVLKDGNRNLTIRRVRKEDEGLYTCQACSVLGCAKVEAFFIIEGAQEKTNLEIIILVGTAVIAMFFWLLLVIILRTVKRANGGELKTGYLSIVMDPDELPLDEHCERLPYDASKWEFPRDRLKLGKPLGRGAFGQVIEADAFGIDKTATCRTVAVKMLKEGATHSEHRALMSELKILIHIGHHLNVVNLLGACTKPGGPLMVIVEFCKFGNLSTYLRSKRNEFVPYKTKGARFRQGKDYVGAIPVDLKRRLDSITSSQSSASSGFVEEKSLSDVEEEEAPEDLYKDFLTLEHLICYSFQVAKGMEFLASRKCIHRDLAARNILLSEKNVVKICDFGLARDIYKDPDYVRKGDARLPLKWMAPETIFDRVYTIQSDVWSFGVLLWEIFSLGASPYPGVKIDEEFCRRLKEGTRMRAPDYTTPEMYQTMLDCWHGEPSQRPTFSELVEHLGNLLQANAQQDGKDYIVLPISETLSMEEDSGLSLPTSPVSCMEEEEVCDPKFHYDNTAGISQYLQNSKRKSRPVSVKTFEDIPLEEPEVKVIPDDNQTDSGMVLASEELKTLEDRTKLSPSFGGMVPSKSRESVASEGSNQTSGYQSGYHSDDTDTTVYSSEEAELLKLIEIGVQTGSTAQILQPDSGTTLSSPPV

SMILES | inhibition [1] | inhibition [2] | inhibition [3] | inhibition [4] | inhibition [5] | inhibition [6] | inhibition [7] | inhibition [8] | inhibition [9] | inhibition [10]
CCS(=O)(=O)c1ccc(OC)c(Nc2ncc(-c3cccc(F)c3)o2)c1 | 6.38% | 7.39% | 10.4% | 3.25% | 2.43% | -1.97% | 0.45% | 46.8% | 77% | 74.7%
Cc1cc(O)cc(C)c1/C=C/c1cncc(C(N)=O)c1 | 2.12% | -0.72% | 2.56% | 2.3% | 2.93% | -0.77% | 1.29% | 4.56% | 6.58% | 16.3%
CN(C)CCNC(=O)Nc1ccc(N(C)c2ccnc(Nc3ccc(CS(C)(=O)=O)cc3)n2)cc1 | 3.84% | 3.89% | -1.93% | 1.46% | 3.2% | -1.47% | -0.17% | 7.04% | 18.9% | 13.9%
CCN1CCC(C(=O)Nc2n[nH]c3nnc(-c4cccc(F)c4F)cc23)CC1 | 0.88% | 1.68% | -1.21% | -0.5% | -0.03% | 0.12% | 1.09% | 1.67% | 4.26% | 1.8%
NS(=O)(=O)c1cccc(N/C=C2\C(=O)Nc3ccccc32)c1 | 3.54% | 2.83% | 6.08% | 1.37% | 2.13% | -2% | 0.9% | 9.08% | 35.3% | 16.4%
CC1=C(C(=O)Nc2ccc3[nH]nc(C)c3c2)C(c2ccc(C(F)(F)F)cc2)CC(=O)N1 (stereo not given) | 7.86% | 38.5% | 70.7% | 31.1% | 82.4% | 15.6% | 68.8% | 5.36% | 11% | 2.41%
Nc1nccc(-c2c(-c3ccc(F)cc3)ncn2C2CCNCC2)n1 | -0.06% and 1.58% | -5.03% and -2.79% | 1.1% and 3.47% | -1.85% and 0.8% | -1.57% and 1.93% | 0.47% and 0.86% | 2.72% and 2.66% | -2.27% and 1.08% | 2.47% and 2.78% | -3.74% and 1.54%
Cn1c(-c2nonc2N)nc2cnccc21 | 1.68% | 4.75% | 2.08% | 1.45% | 1.42% | -1.06% | -0.29% | 4.81% | 12.2% | 4.67%
CCS(=O)(=O)c1ccc(OC)c(Nc2ncc(-c3cccc(C(C)=O)c3)o2)c1 | 2.71% | 0.61% | 6.56% | 0.16% | 1.8% | -1.13% | 1.72% | 16.4% | 58.9% | 19.7%
NS(=O)(=O)c1ccc(N/N=C2\C(=O)Nc3ccc(C(=O)NCc4ccncc4)cc32)cc1 | 3.12% | 3.77% | 9.66% | 0.74% | 1.38% | -0.81% | 6.2% | 7.35% | 34.5% | 4.44%
COc1cc(Nc2ncc(-c3ccccc3)o2)cc(OC)c1 | 3.63% | -0.99% | 5.5% | 2.04% | 1.78% | -3.48% | -1.92% | 6.74% | 19.3% | 78.5%
Cc1c2ccc(N(C)c3ccnc(Nc4cccc(S(N)(=O)=O)c4)n3)cc2nn1C | 2.14% | 1.56% | 9.69% | 2.02% | 6.46% | -4.75% | 0.05% | 76.4% | 73% | 92.6%
Fc1ccc(Nc2nccc(-c3c(-c4ccc(C(F)(F)F)cc4)nn4ncccc34)n2)cc1F | 2.42% | 2.03% | 0.13% | 1.44% | 2.24% | -1.12% | 0.59% | 5.73% | 7.03% | 4.14%
COC(=O)Nc1nc2ccc(Oc3ccc(NC(=O)Nc4cc(C(F)(F)F)ccc4F)cc3)cc2s1 | 2.72% | 0.07% | 9.06% | 1.98% | 7.31% | -0.26% | 0.75% | 69.8% | 85.1% | 17.9%
Fc1cccc(COc2ccc(Nc3ncncc3C#Cc3ccccc3)cc2Cl)c1 | 1.93% | 2.37% | 14.7% | 1.34% | 2.01% | -1.12% | 0.1% | 5.83% | 6.38% | 3.62%
CCn1c(-c2nonc2N)nc2cncc(C(=O)NCCNC)c21 | 0.3% | 0.48% | 2.04% | 2.49% | 0.73% | -3.8% | -2.17% | 4.45% | 13.5% | 6.23%

SMILES | inhibition [1] | inhibition [2] | inhibition [3] | inhibition [4] | inhibition [5] | inhibition [6] | inhibition [7] | inhibition [8] | inhibition [9] | inhibition [10]
Nc1nonc1-c1nc2cnccc2n1C1CC1 | 1.67% and -2.42% | 0.26% and 0.62% | -0.07% and 3.24% | 0.87% and 1.12% | 3.76% and 0.55% | 4.13% and -4.12% | 4.66% and -3.11% | 14.3% and 13.8% | 54.2% and 52% | 4.06% and 2.58%
Cc1ccc(-c2cc3c(NC(=O)C4CC4)ncnc3o2)cc1 | 2.63% | 2.29% | 1.7% | 2.06% | 2.55% | -0.9% | 2.42% | 6.12% | 13.4% | 8.72%
NC(=O)c1ccc2c(-c3ccnc(NCCCO)n3)c(-c3ccc(F)cc3)nn2c1 | 1.77% | 0.15% | 4.59% | 1.16% | 2.01% | -1.31% | -0.86% | 6.05% | 16.6% | 6.24%
c1cnn2ncc(-c3ccnc(NCCCN4CCOCC4)n3)c2c1 | 0.08% | 2.8% | 4.8% | 2.27% | 1.4% | -1.85% | -2.75% | 5.58% | 6.83% | 5.59%
CCOc1ccc2c(-c3ccnc(Nc4cc(OC)cc(C(F)(F)F)c4)n3)cnn2n1 | 1.63% | -2.13% | 6.23% | 1.22% | 5.38% | 0.66% | 9.24% | 4.19% | 19.1% | 7.32%
COc1cc2c(cc1Nc1nc(Nc3cccc(F)c3C(N)=O)c3cc[nH]c3n1)N(C(=O)CN1CCN(C(C)C)CC1)CC2 | 4.16% | -0.19% | -3.81% | 0.65% | 2.21% | 0.64% | 6.68% | 0.99% | 9.98% | -1.31%
COc1cc(N2CCN(C(C)C)CC2)ccc1Nc1nc(Nc2cccc3ncccc23)c2cc[nH]c2n1 | 2.05% | -1.68% | -0.17% | -0.12% | 0.72% | 1.35% | 1.57% | 1.96% | 3.64% | -0.77%
CS(=O)(=O)CCNCc1ccoc1-c1ccc2ncnc(Nc3ccc(OCc4ccccc4)cc3)c2c1 | 1.03% | -1.22% | -0.53% | -0.17% | -0.95% | -0.19% | 0.82% | 3.88% | 5.6% | 1.94%
COc1cccc(-n2ncc3c(N/N=C/c4ccc(C(=O)NCCN(C)C)cc4)ncnc32)c1 | 8.64% | 4.89% | 18.1% | 2.63% | 14.1% | 0.22% | 15.4% | 43.6% | 68.7% | 15.5%
CN(c1ccc(NC(=O)NCCN2CCOCC2)cc1)c1ccnc(Nc2ccc(CS(C)(=O)=O)cc2)n1 | 9.06% | 3.28% | 15% | 0.02% | 9.94% | -0.77% | 7.15% | 7.07% | 34.8% | 60.2%
CC1=C(C(=O)Nc2ccc3[nH]ncc3c2)C(c2ccc(F)cc2)N=C(c2ccc(C(F)(F)F)nc2)N1 (stereo not given) | 2.33% | 1.34% | 1.91% | 1.27% | 2.08% | 0.58% | 1.34% | 5.88% | 9.39% | 4.11%
CS(=O)(=O)CCNCc1ccc(-c2ccc3ncnc(Nc4ccc(OCc5ccccc5)cc4)c3c2)o1 | 2.16% | 6.4% | 5.72% | 1.29% | 0.35% | -2% | -1.45% | 3.83% | 6.56% | 2.46%
CNC(=O)c1sc(-n2cnc3cc(OC)c(OC)cc32)cc1OCc1ccccc1C(F)(F)F | 3.59% | 0.71% | 7.26% | -0.02% | 0.52% | -2.82% | -0.34% | 4.23% | 12.4% | 4.06%
COC(=O)Nc1nc2cc(Oc3ccc(NC(=O)Nc4ccccc4)cc3)ccc2[nH]1 | 1.86% | 3.81% | 9.99% | 0.07% | 1.12% | -1.68% | -0.28% | 4.55% | 7.27% | 29.2%
O=C1Nc2ccccc2/C1=C1\CCc2cc(O)ccc21 | 14.6% | 3.42% | 12.7% | 1.74% | 3.79% | -0.09% | 13.3% | 10.5% | 37.8% | 66.3%
